Each structure is given as a SMILES string. The panel holds about 83,000 compounds, 20% with a hit somewhere; the sample as a whole holds those more often.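 Single-dose data. Exposure time 48 hours. Values below 10 considered active.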 A number with no mark means an inactive call. The source made the active and inactive calls.

Growth data for 9 molecules are collected here from PubChem BioAssay (NCI).

Holding throughout (experiment): NCI-60 one-dose screen, 48 h (100 = growth as untreated, 0 = no growth, -100 = all killed)
Details in all cases: 10 µM

Experiment [1] has as its system HT29 colon.
Experiment [2] concerns SNB-75 CNS.
Experiment [3] deals with SNB-19 CNS.
In experiment [4] the test system is U251 CNS.
In experiment [5] the test system is PC-3 prostate.
Experiment [6] concerns SK-MEL-5 melanoma.
Experiment [7] deals with UACC-62 melanoma.
The test system of experiment [8] is LOX IMVI melanoma.
In experiment [9] the test system is SK-MEL-28 melanoma.
For experiment [10], the system named is SN12C renal.
The subject of experiment [11] is UO-31 renal.
The subject of experiment [12] is TK-10 renal.
The subject of experiment [13] is ACHN renal.
For experiment [14], the system named is CAKI-1 renal.
In experiment [15] the test system is A498 renal.
Experiment [16] concerns CCRF-CEM leukemia.
Experiment [17] concerns MOLT-4 leukemia.
In experiment [18] the test system is SR leukemia.
Experiment [19] has as its system SK-MEL-2 melanoma.
Experiment [20] deals with EKVX NSCLC.

Consider `COc1ccc(-c2nn(-c3cccc(NC(=O)c4ccc(N5CCOCC5)c(C(F)(F)F)c4)c3)cc2-c2ccncc2)cc1Cl`, for which the growth is 11.2% in [1]; 47% in [2]; 81.4% in experiment [3]; 23.6% in [4]; 42.7% in experiment [5]; 68.2% in experiment [6]. In addition, the growth in [7] was 74.3%; in experiment [8] it was 74.2%; in experiment [9], 72.3%; in experiment [10], 85.2%; in experiment [11], 40.9%; in experiment [12], 82.8%. Besides, the growth in experiment [13] was 60.3%; in [14], 47.9%; in experiment [15], 60%; in [16], 38.3%; in experiment [17], 42.1%; in experiment [18], 27.2%.
In the case of `O=C(NN1C(=O)CSC1c1ccc(Cl)cc1)c1cccnc1` (stereo not given), the growth is 109% in [1]; 110% in experiment [2]; 113% in [3]; 99.5% in experiment [4]; 93.6% in [5]; 102% in experiment [6]. Also, the growth is 125% in experiment [7]; 102% in [8]; 109% in experiment [19]; 95.2% in [20]; 131% in [10]; 72.2% in experiment [11]. In addition, the growth in [12] was 107%; in experiment [13], 113%; in [14] it was 98.2%; in [16], 99.5%.
For the molecule `O=C(Nc1cccc(-n2cc(-c3ccncc3)c(-c3ccc(O)c(Cl)c3)n2)c1)c1ccc(Cl)c(Cl)c1`, the growth in experiment [1] was 69.8%; in [2], 38.5%; in experiment [3], 72.8%; in experiment [4], 11%; in [5], 37.9%; in experiment [6] it was 48.1%. Besides, the growth was 51.1% in [7]; 53% in experiment [8]; 47.6% in experiment [9]; 70.9% in experiment [10]; 36.3% in experiment [11]; 104% in [12]. Further, the growth is 49% in [13]; 13% in experiment [14]; 74.6% in [15]; 33% in [16]; 45.8% in experiment [17]; 15.1% in experiment [18].
Consider `O=c1oc2cc(OS(=O)(=O)c3ccccc3)ccc2c2c1CCCCC2`, for which the growth in experiment [1] was 10%; in [2], 69.5%; in experiment [3], 77%; in [4] it was 34.4%; in [5], 29.5%; in experiment [6] it was 26%. Further, the growth in experiment [7] is 57.2%; in experiment [8], 63.8%; in experiment [9], 73.2%; in experiment [10], 61.4%; in experiment [11], 59.4%; in experiment [12], 67.9%. Moreover, the growth in [13] is 82.2%; in experiment [14], 73.9%; in experiment [15], 48.9%; in experiment [16] it was 37.2%; in experiment [17], 31.4%; in [18] it was 7% (active).
`CN(C)CCOc1nc2ccccc2c2c1-c1ccc(Cl)cc1C2=O`: the growth in [1] is -33.8% (active); in [2], -63.8% (active); in experiment [3], 14.9%; in [4], 0.224% (active); in [5], 2.76% (active); in [7], -39.5% (active). Also, the growth in experiment [8] was -37.1% (active); in experiment [9] it was -49.9% (active); in [19], -9.67% (active); in experiment [20], -1.93% (active); in experiment [10], 11.3%; in experiment [11], -33.1% (active). Moreover, the growth is -16.4% (active) in experiment [12]; 10.1% in experiment [13]; -13.7% (active) in [14]; 25.2% in [15]; 2.75% (active) in experiment [16]; 1.17% (active) in experiment [17]. Moreover, in experiment [18], the growth is -6.41% (active).
For the molecule `Cc1nc2ccccc2c(N)c1-c1cc(C)c2c(C)nc3ccccc3c2n1`, the growth in experiment [1] is -93.5% (active); in experiment [2], -77.6% (active); in experiment [3], 22.6%; in experiment [4], -76.6% (active); in [5] it was -18.5% (active); in [7], 97%. The growth in [8] was -84.7% (active); in experiment [9] it was -90.7% (active); in experiment [19], 96.3%; in experiment [20], 68.4%; in [10], 57.9%; in experiment [11], -95.7% (active). Besides, the growth in experiment [12] was 14.3%; in [13], -92.4% (active); in [15] it was -12.9% (active); in experiment [16], -42.1% (active); in [17], -50.8% (active); in experiment [18], -39.5% (active).
Take `Cc1cc(C)c2c(n1)sc1c(Nc3ccc(Cl)cc3)ncnc12`: the growth in experiment [1] is 27.5%; in experiment [2] it was 32.7%; in experiment [3] it was 10.4%; in experiment [4] it was 22.5%; in experiment [5] it was 49.2%; in [7] it was -11% (active). In addition, the growth in experiment [8] was -16.9% (active); in [9], 55.3%; in [19], 82.8%; in [10] it was -20.9% (active); in experiment [11] it was -19.8% (active); in experiment [12], 47.7%. Besides, the growth in experiment [13] is 1.33% (active); in [14], 12.1%; in experiment [15], -9.23% (active); in experiment [16], 4.05% (active); in experiment [17], -6.2% (active); in experiment [18], 3.86% (active).
As to `Cc1cccc(C)c1NC(=O)c1sc2nc3c(cc2c1N)C(=O)CCC3`, the growth in experiment [1] was 85.6%; in [2] it was 82.6%; in experiment [3], 66.5%; in [4], 85.6%; in [5], 70.2%; in [7], 67.4%. Besides, the growth in experiment [8] is 91.3%; in experiment [9], 81.3%; in experiment [19], 69.7%; in [10], 90.1%; in [11], 79.5%; in [12], 88.7%. Also, the growth was 89.6% in experiment [13]; 52% in experiment [14]; -8.11% (active) in experiment [15]; 66.5% in [16]; 96.2% in experiment [17]; 69.1% in [18].
As for `COc1ccc(-c2cc(-c3cccc(NS(C)(=O)=O)c3)nc(N)c2C#N)cc1`, the growth in experiment [1] is 8.45% (active); in experiment [2], -6.31% (active); in [3], 42.1%; in experiment [4] it was 28.5%; in experiment [5], 9.4% (active); in experiment [7] it was 39.9%. For the same molecule, the growth in experiment [8] is 44.8%; in [9], 66%; in [19], 49.8%; in experiment [20], 22%; in [10], 43.3%; in [11], 31.9%. In addition, the growth in experiment [12] is 67.5%; in experiment [13], 36.4%; in experiment [16] it was 19%; in experiment [17] it was 19.7%; in experiment [18], 16.1%.
